# The panel holds about 83,000 compounds, 20% with a hit somewhere; the sample as a whole holds those more often.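 A percent growth of 40 corresponds to 60% growth inhibition; 0 means no net growth; -100 means all cells died. Active threshold: below 10.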 A number with no mark means an inactive call. Active and inactive are the calls of the source.
# What was measured:
# Test in all cases: NCI-60 one-dose screen, 48 h (100 = growth as untreated, 0 = no growth, -100 = all killed)
# Conditions in all cases: 10 µM unless noted
# T-47D breast = system: T-47D breast
# BT-549 breast = system: BT-549 breast
# MDA-MB-435 melanoma = system: MDA-MB-435 melanoma
# SW-620 colon = system: SW-620 colon
# MCF7 breast = system: MCF7 breast
# HCT-116 colon = system: HCT-116 colon
# KM12 colon = system: KM12 colon
# HCC-2998 colon = system: HCC-2998 colon
Structure (SMILES),growth (T-47D breast),growth (BT-549 breast),growth (MDA-MB-435 melanoma),growth (SW-620 colon),growth (MCF7 breast),growth (HCT-116 colon),growth (KM12 colon),growth (HCC-2998 colon)
CC(=O)Nc1ccc(-n2cnc3cc(-c4ccc(OCCN5CCCCC5)cc4)ccc32)cc1,107%,99.4%,102%,-29% (active),70.6%,-51.2% (active),29%,
Cc1cc2cc3ccc(N(C)C)cc3nc2cc1N,-9.44% (active),20.7%,5.71% (active),-37.9% (active),-4.08% (active),-20% (active),-20.7% (active),
OC(c1cccc(C(F)(F)F)c1)c1cnccc1NC1CCCCC1 (centres undefined),49.1%,93.5%,86.6%,77.6%,71.4%,51.1%,80.8%,
COc1cc2nc(-c3ccc(C(F)(F)F)cc3)cc(OCCCN3CCCC3)c2cc1OC,38.4%,28.8%,-21.1% (active),28.6%,44.7%,,36.4%,70%
COc1cc(C2=NN(C(C)=O)C(c3cc(OC)c(OC)c(OC)c3)C2)ccc1O (centres undefined),45.6%,23.1%,-76% (active),12.4%,8.15% (active),,2.51% (active),-49.3% (active)
COc1ccccc1NC(=O)C1CC(c2ccc(F)cc2)=NO1 (centres undefined),93.9%,112%,103%,102%,90.8%,,101%,90.1%
COc1cccc(/C=N/NC(=O)c2cnn3c2NC(c2ccccc2)C3)c1Oc1ccccc1 (centres undefined),79.8%,65.7%,1.99% (active),65.6%,47.7%,55.6%,51.8%,
COc1cc2nc(-c3ccc(Cl)cc3)cc(OCCCN3CCCC3)c2cc1OC,32%,37.3%,-7.23% (active),30.4%,48.1%,23.4%,41.4%,
N#C/C(=C\c1ccccn1)c1nc2cc(Cl)ccc2s1,27.7%,33.3%,74.7%,77.5%,37.1%,55%,96.2%,
COc1cc(F)c(/C=C/c2cc(/C=C/c3cc(OC)c(OC)cc3F)on2)cc1OC,79%,91.4%,7.63% (active),80.4%,70.6%,60.3%,54.6%,
O=C(Nc1ccc(NC(=O)c2cc(=O)[nH]c3ccccc23)cc1)Nc1cccc(Cl)c1,68.6%,79%,97%,89.9%,76%,82%,-55.9% (active),
CCOC(=O)c1ccc2c(c1)ncn2-c1ccc(NC(=O)Nc2cccc(C)c2)cc1,31.2%,115%,77.6%,81.6%,54.7%,57.2%,27.7%,
N#CC1=C(N)Oc2c(cnn2-c2ccc([N+](=O)[O-])cc2[N+](=O)[O-])C1c1ccccc1 (centres undefined),98%,107%,101%,96.2%,97%,100%,101%,
O=C1OC(Cc2ccccc2)C1c1ccccc1 (centres undefined),93.7%,95.1%,102%,107%,98.1%,,101%,99.5%
CCCCC[n+]1ccc(SCC(=O)N(C)c2ccc(Oc3ccccc3)cc2)c2ccccc21,68.5%,130%,98.1%,86.4%,95.7%,92.8%,102%,
C=C1C(=O)O[C@H]2[C@H]1CC/C(CNC(=O)/C=C/c1ccccc1)=C\CC[C@@]1(C)O[C@@H]21,-12.1% (active),-56.8% (active),-8.54% (active),-68.4% (active),-22.2% (active),,76.5%,-7.49% (active)
Cc1ccc(C(=O)/C(=C\c2ccc([N+](=O)[O-])cc2)S(=O)Cc2ccc(Cl)cc2)cc1 (centres undefined),-19.1% (active),62%,50.1%,7.46% (active),15.2%,-50.1% (active),46.6%,

# From PubChem BioAssay (NCI)
